# Results: paper PMC7826789 (International Journal of Molecular Sciences, 2021)
# Columns and labels:
# Conditions in all cases: Compound Concentration (nM):1000
# [1] = system: ABL1(Q252H)-phosphorylated
# [2] = system: ABL1(T315I)-nonphosphorylated
# [3] = system: ABL1(T315I)-phosphorylated
# [4] = system: ABL1(Y253F)-phosphorylated
# ABL1-nonphosphorylated = system: ABL1-nonphosphorylated
# ABL1-phosphorylated = system: ABL1-phosphorylated
# ABL2 = system: ABL2
# ACVR1B = system: ACVR1B
# ACVR1 = system: ACVR1
# ACVR2A = system: ACVR2A
# ACVR2B = system: ACVR2B
# ACVRL1 = system: ACVRL1
# ADCK3 = system: T1, ADCK3
# T1 construct: gene CABC1
# ADCK4 = system: ADCK4
# AKT1 = system: AKT1
# AKT2 = system: AKT2
# AKT3 = system: AKT3
# ALK(C1156Y) = system: ALK(C1156Y)
# ALK(L1196M) = system: ALK(L1196M)
# ALK = system: ALK
# 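Further: KINOMEscan scanMAX binding as percent activity remaining versus control; lower means stronger binding.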
Structure (SMILES),Percent Control [1] [%],Percent Control [2] [%],Percent Control [3] [%],Percent Control [4] [%],Percent Control (ABL1-nonphosphorylated) [%],Percent Control (ABL1-phosphorylated) [%],Percent Control (ABL2) [%],Percent Control (ACVR1B) [%],Percent Control (ACVR1) [%],Percent Control (ACVR2A) [%],Percent Control (ACVR2B) [%],Percent Control (ACVRL1) [%],Percent Control (ADCK3) [%],Percent Control (ADCK4) [%],Percent Control (AKT1) [%],Percent Control (AKT2) [%],Percent Control (AKT3) [%],Percent Control (ALK(C1156Y)) [%],Percent Control (ALK(L1196M)) [%],Percent Control (ALK) [%]
CC1=C(C(=O)Nc2ccc3[nH]ncc3c2)C(c2ccc(Cl)c(Cl)c2)CC(=O)N1 (centres unmarked) [GSK299115A],100,83,90,97,74,94,83,100,95,80,69,100,99,92,100,100,100,100,100,77
COc1ccc(COc2ccc(Cc3cnc(N)nc3N)cc2OC)cc1 [GW632580X],92,100,87,84,90,76,91,100,74,95,100,100,92,100,75,100,100,94,87,98
Cl.O=C(Nc1ccc(Oc2ccc3[nH]c(NC(=O)c4ccccc4)nc3c2)cc1)Nc1cc(C(F)(F)F)ccc1F [GW709042A],94,12,31,69,9.8,60,26,100,100,100,100,100,100,100,90,100,100,84,92,73
CC1=C(C(=O)Nc2ccc3[nH]ncc3c2)C(c2ccc3ccccc3c2)CC(=O)N1 (centres unmarked) [GSK270822A],84,48,76,79,54,80,100,97,93,100,86,100,100,100,17,100,100,72,77,68
Nc1ncnc2occ(-c3ccc(NC(=O)Nc4cc(C(F)(F)F)ccc4F)cc3)c12 [GW770249X],92,0,9.1,72,0.7,56,41,100,100,100,100,100,100,100,100,100,100,41,74,36
COc1ccc2c(-c3ccnc(Nc4cccc(OC(F)(F)F)c4)n3)cnn2n1 [GW810372X],100,100,98,100,100,100,100,100,93,100,100,100,100,100,100,100,100,86,87,88
C[C@@H](Oc1cc(-n2cnc3ccc(OC4CCN(C)CC4)cc32)sc1C(N)=O)c1ccccc1Cl [GSK579289A],67,61,75,60,60,48,83,81,85,57,60,100,97,20,100,100,100,82,81,87
O=C(Nc1n[nH]c2nc(-c3ccc(O)cc3)c(Br)cc12)C1CC1 [SB-725317],37,16,12,48,22,31,100,100,72,75,79,65,100,100,100,100,85,54,87,75
COc1cc(N2CCN(C(C)C)CC2)ccc1Nc1nc(Nc2ccc(F)cc2C(=O)NC[C@@H](O)CO)c2cc[nH]c2n1 [GSK1392956A],100,100,100,100,100,100,100,100,100,100,100,86,94,100,83,100,100,0.1,1.1,0.2
NS(=O)(=O)c1ccc(N/N=C2\C(=O)Nc3ccc(C(=O)NCCc4c[nH]cn4)cc32)cc1 [GW300660X],100,100,86,100,100,91,100,100,100,100,100,100,100,100,100,100,100,92,91,100
